Screens from PubChem.
Shown are actives, neighbours in structure and some others; about 21% of the full set was active somewhere.
Pf growth 48h = P. falciparum growth inhibition at 48 hours (one generation); P. falciparum luciferase growth in erythrocytes, 48 h; AID 504832; Potency, µM (titrated, usually from 28.7 µM), for the others: at the top dose activity change, negative = inhibition, actives largely listed as inhibitors; 310,000 compounds, 5.9% hits; also: potency is read from the fitted curve at half-maximal effect; % is scaled to controls: 0 for no effect and ±100 for the full control effect
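Firefly luciferase activity from engineered P. falciparum reports growth; inhibitors lower the luminescent signal. Cultures contained 2% hematocrit erythrocytes at 0.1% final parasitemia.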
AMA1-RON2 inh = inhibitors of Plasmodium falciparum AMA1-RON2 interaction | AlphaScreen AMA1-biotinylated RON2 peptide binding | Potency, µM (series often up to 58.2 µM), for the others: at the highest dose activity change, negative = inhibition, hits mostly inhibitors | 360,000 compounds, 0.2% hits | AID 720542;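 also: potency is read from the fitted curve at half-maximal effect; 0% = vehicle wells and -100% = peptide control; nearly all actives have a fitted effect of over 45% in size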
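AMA1 (3D7) with his tag at 25 nM final met compounds first, then biotinylated RON2 peptide at 25 nM; detection used donor plus acceptor beads, 10 µg/mL apiece, read by AlphaScreen after 30 min at room temperature.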
Shiga inhibitor = inhibitors of Shiga toxin in Vero cells; Vero cells, Shiga toxin protein synthesis inhibition reporter; inhibition, % at 38.7 µM; 290,000 compounds, 9.2% hits; AID 2315; in the data active = inhibition mostly above about 28%, no sharp cut-off; inactive = mostly below about 43%; also: 0% is about no effect
Pf growth 96h = P. falciparum growth inhibition at 96 hours; P. falciparum luciferase reporter growth, 96 h; Potency, µM (doses to about 28.7 µM), for inactives: top-dose activity change, negative = inhibition, usual class: inhibitors; 320,000 compounds, 6.9% hits; AID 504834; also: potency is read from the fitted curve at half-maximal effect; % is scaled to controls: 0 for no effect and ±100 for the full control effect
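Readout is luminescence from an integrated firefly luciferase in P. falciparum. Red cells, 2% hematocrit and 0.05% parasitemia final, were cultured with compound through two parasite generations (96 hours) at 37 C, 5% CO2.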
Cycloheximide cs = counter-screen for Shiga toxin inhibitors: cycloheximide protein synthesis inhibition; 300,000 compounds, 12% hits; max response, %; cell reporter, cycloheximide protein synthesis inhibition counterscreen; in the data active = max response mostly above about 13%, no sharp cut-off; inactive = mostly below about 14%; also: read at 38.3 µM for the half of the compounds with a filed dose; 0% is about no effect
HCV inhibitor = inhibitors of hepatitis C virus infection; Huh7.5.1 HCVcc-Cre infection, luciferase reporter, 44 h; Potency, µM (doses to about 41.8 µM), for the others: top-dose activity change, negative = inhibition, most hits filed as inhibitors; 340,000 compounds, 3.4% hits; also: potency is read from the fitted curve at half-maximal effect; % is scaled to controls: 0 for no effect and ±100 for the full control effect
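Cells (1,000/well) were plated 4 h before compound, then infected with HCVcc-Cre virus (~0.5 moi). After 44 h further culture, infection was read as luciferase luminescence following a 15 min substrate incubation at room temperature.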
Numbers without * were called inactive; ? = inconclusive; nt = not tested or not shown; [ ] = another dose, or the depositor's remark. Unless noted, calls follow the shape of the dose curve; as a rule, active = well fitted curve in the direction sought with a large enough effect; inconclusive = small, poorly fitted or top-dose-only effect, or another doubt; inactive = no such curve, though single readings can be large; an effect the other way counts as inactive or inconclusive.

SMILES	Pf growth 48h	AMA1-RON2 inh	Shiga inhibitor	Pf growth 96h	Cycloheximide cs	HCV inhibitor
CC(=O)C1=C(O)C(=O)N(Cc2ccccc2)C1c1ccc(N(C)C)cc1 (configuration not stated)	9%	-3%	-18	?	2	17%
COc1ccc(N(CC(=O)N2CCN(c3cccc(Cl)c3)CC2)S(=O)(=O)c2c(C)noc2C)cc1	10µM*	-1%	-7	?	-1	?
O=C(CN1C(=O)CCS(=O)(=O)c2ccccc21)NCc1ccccc1	2%	14%	8	2.6µM*	3	5%
CCOC(=O)C1(Cc2ccccc2)CCCN(C(=O)c2ccc(-n3ccnc3)cc2)C1 (configuration not stated)	-29%	4%	42*	?	26*	nt
O=C(N/N=C/c1cc2c(cc1Cl)OCO2)c1ccccn1	nt	64%	nt	nt	nt	?
O=C(N/N=C/C=C/c1ccccc1)c1cccs1	56%	22%	75*	6%	42*	0%
COc1ccc(C(=O)N/N=C/c2ccc(N3CCOCC3)s2)cc1OC	?	113%	nt	?	nt	8%
C[C@@H]1CN([C@H](C)CO)S(=O)(=O)c2ccc(C#Cc3ccccc3F)cc2O[C@@H]1CN(C)C(=O)Cc1ccccc1	nt	-10%	nt	nt	nt	nt
O=C(CCC(=O)N1CCN(c2ccccc2F)CC1)N1CCN(c2ccccc2)CC1	0%	-7%	-8	137%	-2	-10%
O=C1CCC(C(=O)OCC(=O)Nc2ccc(SC(F)F)cc2)=NN1	nt	1%	nt	nt	nt	nt
Cc1nnc(SCC(=O)NCCC2=CCCCC2)[nH]c1=O	nt	0%	nt	nt	nt	14%
CCOC(=O)C1(Cc2cccc(OC)c2)CCN(Cc2cnc(C)s2)CC1	?	-18%	20	9.3µM*	0	-24%
O=C(/C=C/Nc1ccccc1C(F)(F)F)c1ccco1	105%	-16%	59*	-9%	44*	?
Cc1ccc(C(=O)NC(=C(Cl)Cl)S(=O)(=O)c2ccc(Cl)cc2)cc1	5%	28%	87*	6%	48*	?
CCC1CCC2(CC1)NC(=O)N(CC(=O)NCc1ccccc1Cl)C2=O (configuration not stated)	nt	10%	nt	nt	nt	-15%
CCN(CC)C(=O)CSc1nc2cc3c(cc2c(=O)n1Cc1ccco1)OCO3	-34%	-9%	-12	8%	-1	10µM*
O=C(N/N=C/c1cc([N+](=O)[O-])ccc1Cl)c1cnccn1	0%	-1%	-10	-12%	-2	-22%
CC(Sc1nc2ccccc2c(=O)n1CCCN1CCOCC1)C(=O)N1CCc2ccccc21 (configuration not stated)	nt	7%	nt	nt	nt	-4%
CN(C(=O)c1cccc(NC(=O)Cc2ccc(NC(=O)C3CCN(C(=O)c4ccccc4)CC3)cc2)c1)C1CCCC1	nt	-6%	nt	nt	nt	8%[8.37 µM]
COc1cccc(C(=O)NC(=O)Nc2cc(C)[nH]n2)c1	104%	1%	84*	125%	39*	-3%
CN(C)c1nc(NC(C)(C)C)nc(NC(C)(C)C)n1	15µM*	11%	11	33%	-5	?
CC(C)(C)c1ccc(-c2nnc3sc(-c4ccccn4)nn23)cc1	nt	93%	91*	-24%	46*	9%
CC1(C)Oc2ccc3ccc(=O)oc3c2/C(=C/Nc2ccccc2)C1=O	nt	-13%	-12	-8%	-3	10µM*
Nc1nc(CSc2nnnn2-c2ccccc2)nc(N2CCCc3ccccc32)n1	10µM*	-15%	6	nt	-2	11µM*
O=C(COC(=O)c1cccs1)NC1CCCC1	8%	4%	68	?	20*	1%
SMILES	Pf growth 48h	AMA1-RON2 inh	Shiga inhibitor	Pf growth 96h	Cycloheximide cs	HCV inhibitor
N#CC1=C(N)N2C(=C(C#N)C1c1ccccc1)Sc1ccccc12 (configuration not stated)	-2%	nt	-4	0%	5	?
Cc1cc(NC(=O)CSc2nc3c([nH]c4ccccc43)c(=O)n2-c2ccccc2F)no1	13µM*	-1%	-4	13µM*	-1	?
Cc1ccc([N+](=O)[O-])c(NC(=O)COC(=O)CCNS(=O)(=O)c2cccs2)c1C	nt	2%	nt	nt	nt	nt
O=C(COc1cccc(NC(=O)c2ccccc2)c1)c1ccc(F)cc1	9%	-4%	3	-10%	-3	?
CC(NC(=O)Nc1ccc(Cl)c(Cl)c1)C(c1ccccc1)N1CCOCC1 (configuration not stated)	?	40%	-13	5.2µM*	2	?
Cc1ccc(N(CC(=O)N(C)Cc2ccccc2)S(C)(=O)=O)cc1C	-1%	13%	-6	?	-3	11%
O=C(NCCC1=CCCCC1)c1ccc(-n2cncn2)c([N+](=O)[O-])c1	?	-13%	nt	?	nt	?
CCOC=C1C(=O)N(C(C)=O)c2cc(OC)c(OC)cc21	nt	-6%	nt	nt	nt	-7%
O=C(COc1ccc(S(=O)(=O)N2CCCC2)cc1Cl)NC1CCCC1	9.3µM*	-5%	18	nt	3	-6%
COc1cc(NC(=O)c2ccc3c(c2)OCCO3)ccc1NC(=O)c1ccccc1Cl	-5%	-7%	-19	0%	-7	?
COc1ccc(N2CCN(C(=O)c3cc(=O)c4cc(C)c(C)cc4o3)CC2)cc1	-18%	41%	-6	38%	-4	-8%
CCN(C(=O)CN1C(=O)NC2(CCC(C)CC2)C1=O)C1CCCCC1 (configuration not stated)	nt	-5%	nt	nt	nt	nt
COC(=O)C(Cc1c[nH]c2ccccc12)NC(C)=O (configuration not stated)	-6%	-6%	-1	4.1µM*	-5	11%
O=S(=O)(c1ccc(F)cc1)N1CCc2ccccc21	12%	13%	-7	-14%	-1	15%
CCOc1ccc(N2C(=O)NC(=O)/C(=C\c3ccc(N4CCCCC4)o3)C2=O)cc1	?	3%	32	13µM*	2	2%
COc1ccc(-c2[nH]c(-c3ccc4c(c3)OCO4)nc2-c2ccccc2)cc1	?	?	-13	?	6	?
CCc1ccc(NC(=O)c2cc(-c3cccs3)on2)cc1	310%	-2%	100*	-15%	38*	13%
